Vif-APOBEC3G blk: Vif-A3G binding inhibition | hit rate 0.076% among 410,000 | Potency, µM (highest dose often 46.1 µM), actives largely listed as inhibitors | Q9HC16 | HeLa A3G-eYFP + Vif (tagged APOBEC3G with the HIV-1 protein that degrades it), YFP fluorescence, overnight; further: nearly all actives have a fitted effect of over 60% in size
Target sequence (Q9HC16 whole entry, looked up): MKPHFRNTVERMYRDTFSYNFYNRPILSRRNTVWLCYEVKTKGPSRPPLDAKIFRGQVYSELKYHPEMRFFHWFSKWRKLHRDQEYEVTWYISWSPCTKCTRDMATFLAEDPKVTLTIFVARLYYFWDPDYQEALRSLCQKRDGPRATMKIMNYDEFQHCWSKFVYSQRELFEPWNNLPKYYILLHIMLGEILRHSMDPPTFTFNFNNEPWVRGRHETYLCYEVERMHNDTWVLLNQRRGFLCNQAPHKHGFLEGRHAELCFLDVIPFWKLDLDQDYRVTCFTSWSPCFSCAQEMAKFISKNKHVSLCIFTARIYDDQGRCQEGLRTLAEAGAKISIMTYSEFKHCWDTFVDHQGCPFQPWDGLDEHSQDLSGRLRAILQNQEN
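HeLa cells stably expressing Vif and C-terminally eYFP-tagged A3G, seeded overnight at 37 deg C, then exposed to compound by pintool overnight at 37 deg C. Rise in yellow fluorescence (Ex 488/Em 500-530, Acumen) marks blocked Vif-driven A3G degradation.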
Vif-APOBEC3F blk: blocks the Vif interaction with APOBEC3F. Potency, µM (doses to about 46.1 µM). HeLa A3F-eYFP + Vif (tagged APOBEC3F with the HIV-1 protein that degrades it), YFP fluorescence increase. hit rate 0.2% among 390,000. AID 602313; further: nearly all actives have a fitted effect of over 65% in size
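HeLa cells stably expressing Vif plus C-terminally eYFP-tagged A3F were seeded, incubated overnight at 37 deg C, dosed with compound, incubated overnight again at 37 deg C. Yellow fluorescence (Ex 488/Em 500-530) reported blocked Vif-mediated A3F-eYFP degradation.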
Epigenetic reg: derepresses silenced GFP reporter in murine cells; hit rate 0.2% among 280,000; Potency, µM (doses to about 53.9 µM), hits mostly activators; murine LDR cells, GFP reporter derepression, 30 h; further: nearly all actives have a fitted effect of over 60% in size
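Readout is the number of GFP-expressing murine LDR cells, counted by cytometry following washing. Cells were treated with compound for 30 h at 37 C; the stably integrated CMV-GFP locus is normally silent.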
A number is an active result; i = inactive; ? = inconclusive; nt = not tested or not shown. A selection: hits, their analogues and other compounds. The true share with any hit is near 0.34%. The call rests on the fitted dose curve; in most records, active means well fitted curve in the direction sought with a large enough effect; inconclusive means small, poorly fitted or top-dose-only effect, or another doubt; inactive means no such curve, though single readings can be large; an effect the other way counts as inactive or inconclusive.

SMILES | Vif-APOBEC3G blk | Vif-APOBEC3F blk | Epigenetic reg
Nc1nc(SCc2ccc(Cl)cc2Cl)nc2nc3c(cc12)CCCC3 | ? | 22µM | 18µM
O=C(NN=Cc1c(O)ccc2ccccc12)c1ccc2c(c1)OCO2 | ? | 7.94µM | nt
O=[N+]([O-])c1ccc(O)c(/C=N/NC(=S)Nc2ccc(Cl)cc2Cl)c1 | i | ? | i
Nc1c(C(=O)N/N=C/c2ccc(F)cc2)oc2nc(-c3ccccc3)cc(-c3ccco3)c12 | ? | ? | i
COc1ccc(NC(=O)C(=O)c2cc(C)n(-c3ccc(C)cc3)c2C)cc1Cl | i | i | i
CCC(C)NC(=O)C1CCN(C(=O)c2ccc(-n3ccc4ccccc43)s2)CC1 (stereo not given) | i | i | i
CCOc1ccccc1CNC(=O)C1CCN(c2nnc(-n3c(C)ccc3C)s2)CC1 | nt | nt | i
CCOc1ccccc1CNC(=O)c1cnc2sc(N(CC)CC)nn2c1=O | i | i | i
O=C(NCCCNc1ccc(C(F)(F)F)cc1[N+](=O)[O-])c1ccc(F)cc1 | i | ? | 18µM
Cc1ccc(NC(=O)CCCn2c(=O)c3cccn3c3cccnc32)cc1C | i | i | i
CCC(=O)Nc1ccccc1-c1nc2ccccc2[nH]c1=O | i | i | nt
Cc1cc(SCC(=O)c2cccs2)nc2ccccc12 | ? | 11.2µM | i
Clc1ccccc1/C=N/NC1=Nc2cccc3cccc1c23 | ? | 5.62µM | ?
CCOC(=O)c1c(/N=C/C2=C(O)CCCC2=O)sc(C)c1C | i | i | i
CCN(CC)c1ccc(/C=C(/C#N)c2nc3ccccc3[nH]2)c(OC(C)C)c1 | ? | ? | 12.6µM
COc1ccc2[nH]c(C(O)C(O)c3nc4c(OC)c(OC)ccc4[nH]3)nc2c1OC (stereo not given) | i | nt | nt
Cc1cc(C)c(S(=O)(=O)/N=C2/C=C(Sc3ncn[nH]3)C(=O)c3ccccc32)cc1C | ? | 7.1µM | i
CC(=O)Nc1c2c3c(cccc3n(C)c1=O)C(=O)c1ccccc1-2 | i | i | i
CCN(CC)c1ccc2nc3c(=O)n(C)c(=O)n(C)c3nc2c1 | nt | nt | 12.6µM
O=C(CN1C(=O)CC(c2ccccc2)=Nc2ccccc21)Nc1ccc(Br)cc1 | i | i | i
COc1ccc(/C=C2\CC/C(=C\c3ccc(OC)cc3OC)C2=O)c(OC)c1 | i | 8.9µM | ?
O=C(Nc1ccc2c(c1)N(C1CCCC1)C(=O)c1ccccc1S2)c1cccc(F)c1 | i | i | i
CCn1ccc2c(OCC(=O)Nc3ccc(OC)cc3OC)cccc2c1=O | i | i | i
COc1cc(/C=C(\C#N)c2nc3ccccc3[nH]2)cc(Cl)c1OCc1ccccc1Cl | ? | ? | 11.2µM
O=C(CSc1nc2c([nH]c3ccccc32)c(=O)n1-c1ccccc1F)Nc1cccc(Cl)c1 | i | i | i
SMILES | Vif-APOBEC3G blk | Vif-APOBEC3F blk | Epigenetic reg
CCc1cccc(NC(=O)CSC2=Nc3ccccc3N=C(c3ccc(F)cc3)C2)c1 | i | i | i
CC1C/C(=N/Nc2nc3ccccc3[nH]2)CC(C)(C)C1 (stereo not given) | i | i | i
CCN1C(=S)SC(=O)C1=C1C=C(C)N(CCOC)C(C)=C1 | nt | nt | i
C=CCN1C(=O)N/C(=C/c2ccc(N3CCOCC3)o2)C1=O | nt | nt | i
COc1ccc2nc3ccccc3nc2c1NC(=O)c1ccc(Cl)cc1Cl | 3.98µM | ? | ?
C[N+]1(CC(=O)c2ccc(I)cc2)CCCc2ccccc21 (stereo not given) | i | nt | nt
CCOc1ccc(C(=O)c2cn(CC(=O)Nc3ccc(Cl)cc3)c3cc4c(cc3c2=O)OCCO4)cc1 | i | i | i
O=C(NC(=S)Nc1cccc(Cl)c1N1CCCCC1)c1ccc2c(c1)OCCO2 | i | ? | i
O=C(CN1C(=O)C2(SCC(=O)N2c2ccc(F)c(F)c2)c2ccccc21)NCCc1ccccc1 (stereo not given) | i | i | i
CCOC(=O)c1c(-c2ccc(OC)cc2)csc1/N=C/C1=C(O)CCCC1=O | 22µM | 22µM | ?
O=C1/C(=C/c2ccc(N3CCCC3)cc2)NC(=S)N1C1CC1 | 5.62µM | 11.2µM | 17.8µM
O=C1NC(=S)N/C1=C\c1ccc(N2CCOCC2)cc1 | i | i | i
C[C@@H](Nc1nc(Cl)nc2nc[nH]c12)c1ccccc1 | i | nt | nt
O=C1c2cccc3c(N4CCCCC4)ccc(c23)C(=O)N1c1cccc(O)c1 | ? | 3.98µM | 11.2µM
c1cc2c(cc1C1=NNC(=NC3CC3)SC1)OCCO2 | i | ? | 28.2µM
COCc1cc(C)nc2sc(C(=O)Nc3ccccc3F)c(N)c12 | i | i | nt
O=c1[nH]ncc2c3ccccc3n(Cc3ccc(F)cc3)c12 | i | i | i
CCn1c(=O)c2sccc2n(CC(=O)NCCC2=CCCCC2)c1=O | i | i | nt
CCOC(=O)N1CCN(Cc2ccc(O)c3ncccc23)CC1 | i | i | 4µM
CC(=O)c1sc2nsc(SCCN3CCCCC3)c2c1N | i | ? | i
CCOc1ccc(NC(=O)Cn2cc(C(=O)c3ccc(OCC)cc3)c(=O)c3cc4c(cc32)OCCO4)cc1 | i | i | 20µM
CNc1ccc(/C=C2\C=Cc3ccccc32)cc1Cl | i | nt | nt
CCOC(=O)c1cccc(NC(=O)c2cc(-c3ccc(Cl)s3)nc3ccccc23)c1 | i | i | i
Cc1cc2oc3ccc(NCCCn4ccnc4)cc3c(=O)c2cc1C | ? | 22.4µM | nt
Cc1nn2c(NCc3ccccn3)c3c(nc2c1-c1ccccc1)CCC3 | i | i | 22.4µM
SMILES | Vif-APOBEC3G blk | Vif-APOBEC3F blk | Epigenetic reg
N#Cc1c(C(F)(F)F)cc(-c2ccc(Cl)c(Cl)c2)nc1SCCN1CCOCC1 | i | ? | i
Fc1cccc(F)c1/C=C/c1ccc2ccccc2n1 | i | i | i
CN1CCc2c(sc3c2C(=O)NC(c2ccco2)N3)C1 (stereo not given) | i | i | i
CCOC(=O)c1c(/N=C/N(C)C)sc(/C=N/Nc2ccccc2)c1-c1ccccc1Cl | i | i | i
CCCS(=O)(=O)Nc1cc2c(cc1NCc1ccccc1)n(C)c(=O)n2C | i | i | i
O=C1c2cccc3c(N4CCCCC4)ccc(c23)C(=O)N1CCO | ? | ? | i
O=C1N/C(=C/c2ccc(N3CCOCC3)cc2)C(=O)N1Cc1ccc(F)cc1 | i | i | i
O=C1c2ccccc2[C@@H]2CC(O)C(O)CCN12 (stereo not given in full) | i | i | nt
CCN(CC)c1ccc2cc(-c3nc4ccccc4[nH]3)c(=O)oc2c1 | ? | i | 2.8µM
Cc1ccc(S(=O)(=O)c2c(O)cc(C)c(NS(=O)(=O)c3ccc(Cl)cc3)c2C)cc1 | i | i | i
CC(C)(C)n1ncc2c(=O)n(Cc3ccc(-c4ccccc4C#N)cc3)cnc21 | i | nt | nt
CCN1CCN(C2=CC3=CC(=C(C#N)C#N)CCC3CC2)CC1 (stereo not given) | i | ? | 1.4µM
COc1ccc(NC(=O)Cc2csc(COc3cccc(C)c3)n2)cc1OC | i | i | i
N#Cc1c(C(F)(F)F)cc(-c2ccccc2)nc1SCc1nc(N)nc(N2CCOCC2)n1 | ? | 11µM | 6.3µM
COc1cc(/C=N\NC(=O)CN2CCOCC2)ccc1OCC(=O)Nc1ccc(C)c(C)c1 | i | i | i
CCN(CC)c1ccc2cc(-c3nc(-c4ccc(OC)cc4)cs3)c(=O)oc2c1 | i | i | ?
COc1cc(/C=C(\C#N)c2nc3ccc(C)cc3[nH]2)ccc1OC(C)C | i | 25.1µM | ?

Assay outcomes: PubChem, National Center for Advancing Translational Sciences (NCATS)
